# Measured values: the supplement of paper PMC4962491
# ± gives the standard deviation of the averaged measurements.
# Test system: FaDu
# Test: mitochondrial oxygen consumption rate normalised to cell number, Z score vs plate DMSO wells; higher = higher oxygen consumption (negative = OCR reduction)
# Conditions: treatment time 24 h, assay medium: 5 mM glucose, 5 mM pyruvate, 4 mM glutamine
# Protocol: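 Secondary screen: FaDu cells were incubated 24 h with the top 130 primary hits at 0.08, 0.4, 2 or 10 uM. Mitochondrial-specific OCR (basal minus antimycin A) was measured on a Seahorse XF96 in medium with 5 mM glucose, 5 mM pyruvate and 4 mM glutamine and normalised to Hoechst cell number. OCR score = (OCR - mean of plate DMSO wells) / SD of plate DMSO wells. Three repeats.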
# 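Further: compound exposure in DMEM (4 mM L-glutamine, 5 mM glucose), antimycin A injected at 2 µM after the basal reading and its residual OCR subtracted from basal.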
Structure (SMILES),mitochondrial oxygen consumption rate normalised (0.08 µM),mitochondrial oxygen consumption rate normalised (0.4 µM),mitochondrial oxygen consumption rate normalised (2 µM),mitochondrial oxygen consumption rate normalised (10 µM)
Nc1ccc2cc3ccc(N)cc3nc2c1,0.988 ± 0.79,1.43 ± 0.73,-2.56 ± 1.5,-6.68 ± 1.4
CC(C)(C)CC(C)(C)c1ccc(OCCOCC[N+](C)(C)Cc2ccccc2)cc1,-0.0571 ± 1.2,0.0149 ± 0.7,-6.66 ± 0.41,-13 ± 0.41
Nc1ncn([C@@H]2O[C@H](CO)[C@@H](O)[C@H]2O)c(=O)n1,-0.369 ± 1.5,1.15 ± 0.3,-1.48 ± 1.4,-2.3 ± 1.5
Nc1c2ccccc2nc2ccccc12,-1.04 ± 0.95,-0.393 ± 0.47,-2.4 ± 0.075,-9.41 ± 0.65
CC(=O)O[C@H]1C[C@@]2(C)[C@@H](C[C@@H](O)[C@H]3[C@@]4(C)CC[C@@H](O)[C@@H](C)[C@@H]4CC[C@@]32C)/C1=C(\CCC=C(C)C)C(=O)O,0.246 ± 2.1,-0.851 ± 1.9,0.0549 ± 0.78,-0.138 ± 1.1
CO[C@H](C(=O)[C@@H](O)[C@@H](C)O)[C@@H]1Cc2cc3cc(O[C@H]4C[C@@H](O[C@@H]5C[C@@H](O)[C@H](O)[C@@H](C)O5)[C@H](O)[C@@H](C)O4)c(C)c(O)c3c(O)c2C(=O)[C@H]1O[C@H]1C[C@@H](O[C@@H]2C[C@@H](O)[C@@H](O[C@@H]3C[C@](C)(O)[C@H](O)[C@@H](C)O3)[C@@H](C)O2)[C@H](O)[C@@H](C)O1,-4.64 ± 1.4,-7.12 ± 0.33,-7.79 ± 0.54,-8.14 ± 0.52
O=C1C(O)=C([C@H]2CC[C@H](c3ccc(Cl)cc3)CC2)C(=O)c2ccccc21,-0.607 ± 2.4,1.63 ± 1.6,-0.111 ± 2.5,-3.55 ± 2.2
C=C1CC[C@H](O)C/C1=C/C=C1\CCC[C@]2(C)[C@@H]([C@H](C)/C=C/[C@H](C)C(C)C)CC[C@@H]12,-1.49 ± 2.4,-0.211 ± 0.41,-1.83 ± 1.7,-2.44 ± 1.9
Cc1cc(/C=C/c2ccc3cc(N(C)C)ccc3[n+]2C)c(C)n1-c1ccccc1,-1.73 ± 1,-11.7 ± 0.64,-13.47 ± 0.04,< -13.8
O=C(O)c1cc(/N=N/c2ccc(O)c(C(=O)O)c2)ccc1O,0.0704 ± 1.6,0.359 ± 0.82,-0.373 ± 1.2,-0.951 ± 2.1
